Sampled rows, rich in hits. Any-hit rate of the full collection: about 3.5%.
M1 antag: human CHRM1 antagonism | P11229 | CHO-K1 hM1, Fluo-8 calcium fluorescence, ACh EC80 antagonist | inhibition, % at 3 µM | 360,000 tested, 1.3% active;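 active = percent inhibition above its own plate's cutoff, namely the mean of that plate's compound wells plus 3 SD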;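 note: peak over basal fluorescence ratio during 140 s after agonist addition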
M1 ag: human M1 muscarinic receptor agonism; P11229; CHO-K1 hM1, Fluo-8 calcium fluorescence, agonist mode; 0% DMSO, 100% acetylcholine EC100; activation, % at 3 µM; 360,000 tested, 0.33% active;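 active = activation above the run's mean compound activation plus 3 SD, cut at about 16% in these data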;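 note: peak over basal fluorescence ratio within a 140 s kinetic read after compound addition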
Myeloid diff 2: compounds promoting myeloid differentiation. AID 624256. 360,000 tested, 1% active. calls only at 10 µM. ER-HoxA9 myeloid progenitors, lysozyme-GFP differentiation, flow cytometry;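 active = normalized GFP-positive differentiation at or above the plate's own cutoff, the solvent-only control mean plus 3 SD; inconclusive = no clear call, values can overlap the other calls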;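 note: cells exposed to compound for four days before flow analysis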
ATG4B inhibitor: blocks human ATG4B protease cleavage of LC3 substrate; Q9Y4P1; ATG4B cleavage of LC3-PLA2, NBD-HPC fluorescence, 1 h; inhibition, % at 8.33 µM; 340,000 tested, 0.51% active; AID 504462; in the data active = inhibition above about 40%
Target sequence (Q9Y4P1 whole entry, looked up): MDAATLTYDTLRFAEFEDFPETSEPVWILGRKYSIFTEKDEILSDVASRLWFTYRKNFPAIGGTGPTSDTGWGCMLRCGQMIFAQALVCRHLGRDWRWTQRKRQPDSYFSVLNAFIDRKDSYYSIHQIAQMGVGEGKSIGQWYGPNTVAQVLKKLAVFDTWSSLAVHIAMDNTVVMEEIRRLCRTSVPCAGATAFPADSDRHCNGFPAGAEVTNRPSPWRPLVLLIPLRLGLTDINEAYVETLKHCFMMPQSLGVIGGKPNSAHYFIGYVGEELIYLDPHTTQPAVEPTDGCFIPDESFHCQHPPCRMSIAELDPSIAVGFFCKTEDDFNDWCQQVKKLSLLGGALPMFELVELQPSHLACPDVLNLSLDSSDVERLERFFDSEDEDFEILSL
SKN-1 block: inhibitors of C. elegans SKN-1. C. elegans VP596 Pgst-4::GFP/RFP ratio, acrylamide-induced, 24 h. inhibition, % at 21.8 µM. 360,000 tested, 0.49% active;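 active = interference check ratio from 0.5 to 1.5 plus GFP to RFP signal ratio inhibition reaching or exceeding a fixed threshold, cut at about 30% in these data, passing the limit was not always enough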
CHRM1 PAM: human CHRM1 positive allosteric modulation; CHO-K1 hM1, Fluo-8 calcium fluorescence, ACh EC20; 0% = ACh EC20, 100% = maximal ACh; activation, % at 3 µM; 360,000 tested, 0.088% active; AID 588819; in the data active = activation above about 19%, passing the limit was not always enough
Large screens that a line does not name were inactive.

N/C(=N\OC(=O)c1ccc(Br)o1)c1cccnc1	SKN-1 block 42
Cc1cc([N+](=O)[O-])ccc1NC(=O)C(C)[n+]1ccccc1 (stereo not drawn)	M1 antag 27
CCOC(=O)c1c(NC(C)=O)sc2c1CCC(C=NCCCN(CC)CC)=C2Sc1ccccc1	Myeloid diff 2 active
N#Cc1ccccc1NC(=O)CN1CCOCC1	none
CCOc1cc(/C=C/C(=O)c2ccc3c(c2)OCCO3)ccc1OCC(=O)N(C)C	Myeloid diff 2 active
Cc1ccc2c(c1)NC(=O)C(CC(=O)Nc1ccc(CN3CCC(C)CC3)cc1)O2 (stereo not drawn)	M1 antag 101
O=C(O)CCc1ccc(-c2ccccc2)n1NC(=O)c1ccco1	SKN-1 block 39
Cc1ccc2c(c1C)NC(=O)C21N2CCCC2C(C(=O)c2ccc3ccccc3c2)C12C(=O)Nc1ccccc12 (stereo not drawn)	none
CCOc1ccc2nc(NC(=O)CN3CCC(n4nnc5cc(C(F)(F)F)ccc54)CC3)sc2c1	SKN-1 block 39
CCOC(=O)Nc1ccc2c(c1)N(C(=O)N1CCN(C)CC1)c1ccccc1S2	M1 antag 97
CCOC(=O)Cn1c(=O)c(-c2cc(Br)ccc2N)nc2ccccc21	Myeloid diff 2 active
CCCOc1ccc(C(=O)NNC(=S)NC(=O)c2ccccc2)cc1	M1 antag 69, M1 ag 115
COc1ccc(CCN2CCCC(CN(C)Cc3cccc(OC)c3)C2)cc1 (stereo not drawn)	none
Cc1cccc(C)c1-n1c(C)cc(/C=N\Nc2ccc([N+](=O)[O-])cn2)c1C	M1 antag 34.7
Cc1c(N2C(=O)/C(=C/c3ccccc3)SC2=S)c(=O)n(-c2ccccc2)n1C	none
CCCCNC(=O)C1(C)CCCCN1Cc1ccccc1-c1ccccc1 (stereo not drawn)	M1 antag 31 (no result: ATG4B inhibitor)
COCCCNc1ccn2nc(-c3cccc(OCc4ccccc4)c3)cc2n1	M1 antag 27 (no result: ATG4B inhibitor)
CC[C@]12c3[nH]c4cc(-c5ccco5)ccc4c3CCN1C(=O)[C@@H](CC(=O)NCCCn1ccnc1)C[C@@H]2C(=O)N1CCN(C(=O)C2CC2)CC1	Myeloid diff 2 active
C=C1c2ccccc2O[C@H](C(=O)OCC)[C@H]1OC	none (no result: ATG4B inhibitor)
Nc1c(C(=O)Nc2ccc(Br)cc2)sc2nc(-c3ccco3)ccc12	none
Cc1cc(S(=O)(=O)N2CCN(C(=O)c3ccco3)CC2)ccc1F	none (no result: Myeloid diff 2)
CCN(CC)c1ccc(NC(=O)COC(=O)C2CCN(c3ccc(C(F)(F)F)cn3)CC2)cc1	none
CCOc1ccc(S(=O)(=O)N(CC(=O)N2CCC(C(N)=O)CC2)c2ccc(F)cc2)cc1	none
Cc1cc(C)c2c(=O)n(CC(=O)N3CCC(N4CCCCC4)CC3)sc2n1	none
Clc1ccc(-c2nc3ccccn3c2CN2CCOCC2)cc1	Myeloid diff 2 active
NNC(=O)c1csc(-c2cccc(C(F)(F)F)c2)n1	Myeloid diff 2 active
O=C(COC(=O)C12CC3CC(CC(O)(C3)C1)C2)Nc1cccc(Br)c1	SKN-1 block 38
CCNC(=O)C(=O)Nc1ccc([N+](=O)[O-])cc1	none
Cc1sc2ncnc(NCC(O)c3ccccc3)c2c1C (stereo not drawn)	none
Cc1ccc(C(=O)NCCCNC(=O)c2ccco2)cc1C	none
COc1ccc(N2CCN(c3ccc(N4C(=O)CC(C)C4=O)cc3[N+](=O)[O-])CC2)cc1 (stereo not drawn)	none
N#C/C(=C/C1=C(N2CCOCC2)C(=C/c2ccccc2)/CC1)C(=O)Nc1ccccc1F	Myeloid diff 2 active
CC1(C(=O)NCc2cccs2)Cc2c(-c3cccc(C(F)(F)F)c3)ccnc2O1 (stereo not drawn)	Myeloid diff 2 inconclusive (no result: ATG4B inhibitor)
COc1ccc(C(C)NC(=S)NCc2ccc(F)cc2)cc1OC (stereo not drawn)	none
CC1(C(=O)NCCc2c[nH]c3ccccc23)CCN1CC1CCCCC1 (stereo not drawn)	none (no result: ATG4B inhibitor)
Cc1cc2oc3cc(NCCC4CCCN4C)ccc3c(=O)c2cc1C (stereo not drawn)	none
Cc1cccc(OCCNc2ccc([N+](=O)[O-])cn2)c1	none
O=C(c1ccncc1)N1N=C(C2CCCCC2)CC1(O)C(F)(F)F (stereo not drawn)	M1 antag 36.9
O=C(Nc1c(F)cc(F)cc1Br)c1cc(-c2ccc(O)cc2)on1	M1 ag 18.3
COc1ccccc1C(=O)N(CCC1CCCN1C)c1nc2ccccc2s1 (stereo not drawn)	M1 antag 51
Cc1sc2ncnc(NCC(c3ccccc3)N(C)C)c2c1C (stereo not drawn)	M1 antag 57
COc1ccccc1NC(=O)CSc1nnc(-c2ccncc2)o1	SKN-1 block 40
COc1ccc(OC)c(S(=O)(=O)ON2C(=O)c3ccccc3C2=O)c1	Myeloid diff 2 active
O=S(Cc1cc(Oc2ccccc2)nc(-c2ccccc2)n1)c1ccccc1 (stereo not drawn)	none
O=C(CC(CC(=O)c1ccccc1)c1ccccn1)c1ccccc1	none
O=C(NCc1cccs1)c1cc(-c2ccc(O)cc2)on1	M1 ag 16.8
C=CCC1(CC=C)CCCN1C(=O)c1cc(COc2ccc(F)c(F)c2)on1	none
O=C1NC(=S)S/C1=C/c1ccc(OC(=O)c2ccco2)cc1	Myeloid diff 2 active
Cc1ccc(CSCC(=O)N2CCOCC2)cc1	SKN-1 block 44
COc1ccc(CNc2ccc(Cl)cc2)cc1Cn1ccnc1	M1 ag 17
CC(C)n1c(CCC(=O)O)ccc1-c1ccccc1	M1 antag 22
O=Nc1ccc(NO)c2ccccc12	none (no result: ATG4B inhibitor)
O=C(NCc1ccccc1C(F)(F)F)c1cccc2c1C(=O)c1ccc(N3CCOCC3)cc1S2(=O)=O	none
O=S(=O)(Nc1nc2ccccc2nc1NCC1CCCO1)c1cccc(Cl)c1 (stereo not drawn)	none
O=NN1CCN(c2ccncc2S(=O)(=O)N2CCCCC2)CC1	none
S=C(NCc1ccccc1)NCc1ccc(CNC(=S)NCc2ccccc2)cc1	none

Screening data: PubChem, several laboratories
